Consider 16 compounds from PubChem BioAssay (NCI).

This is part of a sample that, as a whole, favours compounds with a hit. Of some 83,000 tested, about 20% had one in any assay.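 Cell lines were cultured in 96-well plates, exposed to a single compound concentration, and assessed for percent growth 48 hours later.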 Unmarked numbers belong to inactive results. Active and inactive are the calls of the source. Rule for the calls: active = growth percent below 10; inactive = the rest.

Common to all, as to test: NCI-60 one-dose screen, 48 h (100 = growth as untreated, 0 = no growth, -100 = all killed)
Details in all cases: 10 µM unless noted

Test [1] has as its system SR leukemia.
The subject of test [2] is RPMI-8226 leukemia.
Test [3] deals with OVCAR-8 ovarian.
Test [4] has as its system OVCAR-5 ovarian.
For test [5], the system named is OVCAR-4 ovarian.
Test [6] has as its system SK-OV-3 ovarian.
Test [7] deals with IGROV1 ovarian.
Test [8] deals with OVCAR-3 ovarian.
Test [9] deals with HS 578T breast.
For test [10], the system named is NCI/ADR-RES ovarian.
The subject of test [11] is T-47D breast.
In test [12] the test system is BT-549 breast.
The test system of test [13] is MDA-MB-435 melanoma.
Test [14] deals with SW-620 colon.
Test [15] deals with MCF7 breast.
In test [16] the test system is HCT-116 colon.
Test [17] deals with HCC-2998 colon.
The subject of test [18] is KM12 colon.

Consider `COc1ccc(OC)c(-c2c(C#N)c(-c3ccco3)nc3c2c(-c2ccccc2)nn3-c2ccccc2)c1`, for which the growth in test [1] is 101%; in test [2], 96.7%; in test [3], 96.2%; in test [4], 95.5%; in [5], 103%; in [6], 95.8%. In addition, the growth is 88.9% in test [7]; 112% in [8]; 86.2% in test [9]; 93.8% in [10]; 84% in test [11]; 108% in test [12]. The growth is 106% in test [13]; 95.8% in test [14]; 94.7% in test [15]; 87.8% in [16]; 105% in test [17]; 106% in test [18].

Regarding `O=S(=O)(NCCNc1cc(-c2cn(-c3ccccc3)nc2-c2cccc(O)c2)ccn1)c1ccc(Br)cc1`, the growth is 5.3% (active) in test [1]; 13% in test [2]; 25% in test [3]; 50% in test [4]; 40.7% in test [5]; 45.8% in test [6]. For the same compound, the growth is 49.6% in test [7]; 34.7% in [8]; 24.8% in [9]; 25.5% in test [10]; 10.5% in test [11]; 45.6% in test [12]. In addition, the growth in test [13] is 22.4%; in test [14], 32.4%; in [15], 13%; in test [16] it was 24%; in test [17], -61.8% (active); in [18], 17.3%.

Consider `Cn1c(=O)c2c(nc(Br)n2CC(=O)Nc2ccc(F)cc2)n(C)c1=O`, for which the growth in test [1] was 89.2%; in [2] it was 79.1%; in test [3], 103%; in test [4], 103%; in [5], 120%; in [6], 102%. For the same compound, the growth in [7] is 107%; in test [8], 114%; in test [9], 100%; in [10] it was 102%; in test [11], 87.2%; in [12] it was 101%. The growth is 112% in test [13]; 105% in test [14]; 99.2% in [15]; 84.5% in test [16]; 114% in test [17]; 101% in test [18].

Regarding `Clc1ccc2c(NCCNc3nc(-c4ccccc4)cc(-c4ccccc4)n3)ccnc2c1`, the growth in test [1] was -19.4% (active); in test [2], -34.4% (active); in [3] it was -70.6% (active); in test [4] it was -79.7% (active); in test [5] it was -66.4% (active); in test [6], 83.6%. In addition, the growth in test [7] was -83.1% (active); in [8], -85.6% (active); in [9], -17.2% (active); in [10] it was -41.8% (active); in test [11] it was -59.7% (active); in [12] it was 75.1%. In addition, the growth in [13] was -82.6% (active); in [14] it was -53.7% (active); in [15], -68.7% (active); in test [16], -69.9% (active); in [17], -28.7% (active); in [18], 5.29% (active).

Turning to `O=C(Nc1ccc(/C=C2\SC(=O)N(Cc3ccc(OC(F)(F)F)cc3)C2=O)cc1)c1ccc(Cl)c([N+](=O)[O-])c1`, the growth in test [1] was -0.106% (active); in test [2] it was -11.2% (active); in test [3], 87.5%; in test [4], 85.5%; in test [5], 31.4%; in [6], 93.7%. Also, the growth is 79.9% in [7]; 48.2% in [8]; 72.1% in [9]; 73.6% in [10]; 4.78% (active) in test [11]; 75.3% in test [12]. The growth was 99.6% in [13]; 2.11% (active) in test [14]; 1.61% (active) in [15]; 67.5% in test [16]; 96.7% in test [17]; 53.1% in test [18].

Regarding `CC(C)=CCC[C@](C)(O)[C@H]1CC[C@]2(C)[C@@H]1CC[C@@H]1[C@@]3(C)C/C(=C/c4ccc(Br)cc4)C(=O)C(C)(C)[C@@H]3CC[C@]12C`, the growth was 80.7% in test [1]; 71.8% in test [2]; 84.5% in [3]; 101% in test [4]; 78.5% in [5]; 96.5% in [6]. Besides, the growth in test [7] is 101%; in [8], 87.5%; in test [9], 92.2%; in test [10], 98.2%; in test [11], 64.3%; in [12], 95.4%. Moreover, the growth in [13] is 95.3%; in [14], 82.2%; in test [15], 82.2%; in [16], 66.5%; in test [17], 92%; in [18], 94.9%.

In the case of `CN(C)c1ccc(C(=O)c2ccc(N(C)C)c(N)c2)cc1N`, the growth in test [1] is 7.86% (active); in test [2], 60.4%; in [3], 41.6%; in [4] it was 75.7%; in test [5] it was 47%; in test [6] it was 24.6%. The growth is 72.8% in test [7]; -31% (active) in test [8]; 7.6% (active) in [9]; -14% (active) in [10]; 21.9% in test [11]; 31.9% in [12]. The growth in test [13] was -32.1% (active); in test [14], 10.2%; in test [15] it was 15%; in test [16] it was 23.6%; in [17], 86.1%; in test [18] it was 17.7%.

`C#CCn1c(C)cc(C)c(C#N)c1=O`: the growth in test [1] is 101%; in test [2], 103%; in test [3], 103%; in test [4], 99.9%; in [5], 105%; in [6], 118%. Also, the growth in [7] is 103%; in test [8], 112%; in [9], 103%; in test [10], 106%; in [11] it was 101%; in test [12] it was 98%. Also, the growth in test [13] was 106%; in [14], 104%; in test [15], 91.5%; in test [16], 103%; in test [17], 105%; in test [18], 101%.

`O=C(CCCCCn1c2ccccc2c2c3c(c4c5ccccc5[nH]c4c21)C(=O)N(O)C3=O)N1CCOCC1`: the growth in test [1] was 8.26% (active); in test [2], 14.9%; in [3] it was 41.7%; in test [4], 116%; in test [5] it was 64.5%; in [6], 70.4%. Moreover, the growth was -26.5% (active) in test [7]; 40.9% in [8]; 66.5% in test [9]; 73.7% in [10]; 23.6% in [11]; 60.3% in test [12]. Further, the growth was 54.9% in test [13]; 56.4% in test [14]; 15.7% in test [15]; 24.3% in test [16]; 18.8% in test [17]; 47.6% in test [18].

On to `Cc1cc(Cl)nc(N(CCNc2ccnc3cc(Cl)ccc23)Cc2ccco2)n1`, for which the growth in test [1] was -3.12% (active); in test [2], -30.7% (active); in test [3], 45.3%; in test [4], 80.5%; in test [5], 53.1%; in test [6] it was 123%. In addition, the growth in test [7] is 38.3%; in [8] it was -41.2% (active); in test [9], 79.2%; in test [10] it was 44.5%; in test [11], -14.7% (active); in [12], 54.7%. Further, the growth in test [13] was 41.9%; in test [14] it was 28%; in test [15] it was 22.7%; in [16], 13.6%; in [17], 91.1%; in [18], 59.5%.

With `O=C(O[C@@H]1Cc2c(O)cc(O)cc2O[C@@H]1c1cc(O)c(O)c(O)c1)c1cc(O)c2c(c1)OCO2`, the growth was 72.1% in test [1]; 99.8% in test [2]; 103% in [3]; 97% in test [4]; 99.8% in test [5]; 103% in test [6]. The growth is 107% in test [7]; 106% in test [8]; 98.1% in test [9]; 97.5% in [10]; 91.3% in [11]; 96.2% in [12]. Also, the growth in test [13] was 105%; in [14] it was 106%; in test [15], 100%; in [16], 86.3%; in [17], 104%; in [18], 101%.

As to `COC(=O)[C@]12CC[C@@H](C)[C@H](C)[C@@H]1C1=CC[C@@H]3[C@@]4(C)C[C@@H](OC(C)=O)[C@H](O)[C@@](C)(COC(C)=O)[C@@H]4[C@H](O)C[C@@]3(C)[C@]1(C)CC2`, the growth in test [1] is -17.7% (active); in test [2], -23.7% (active); in [3] it was -53.7% (active); in test [4] it was -75.8% (active); in test [5], -70.3% (active); in test [6] it was -81.5% (active). Further, the growth in [7] was -61.3% (active); in test [8] it was -79.4% (active); in test [9], -28.4% (active); in [10], -63.7% (active); in [11], -66.3% (active); in [12], -85.8% (active). The growth in test [13] is -81.7% (active); in [14], -80.9% (active); in test [15] it was -78.7% (active); in [16] it was -69.5% (active); in test [17] it was -89.7% (active); in [18] it was -75.4% (active).

Take `CCOC(=O)C/C(=C\c1ccccc1)C(C)=O`: the growth in [1] is 96.7%; in [2], 95%; in test [3] it was 90.9%; in test [4] it was 108%; in test [5], 112%; in test [6], 75.1%. Besides, the growth is 109% in [7]; 107% in test [8]; 108% in test [9]; 110% in test [10]; 68.1% in [11]; 98.4% in test [12]. The growth in [13] was 109%; in [14], 103%; in [15], 101%; in test [16], 88.7%; in [17], 107%; in test [18], 101%.

On to `N#CC1=C(N)Oc2c(sc3c(F)cccc23)C1c1ccc(Cl)cc1` (stereo not drawn), for which the growth was 10.8% in test [1]; 10.6% in test [2]; 42.8% in [3]; 82.1% in [4]; 62.8% in test [5]; 31% in test [6]. For the same compound, the growth in test [7] is 33.3%; in [8], 6.16% (active); in test [9] it was 40.6%; in test [10], 14.4%; in [11], 33.2%; in [12] it was 19.4%. The growth in [13] is -32% (active); in [14], 26.9%; in [15] it was 14.8%; in test [16], 14.4%; in test [17], 87.7%; in [18], 33.9%.

As to `Cc1ccnc2c(OCc3ccccc3)cccc12`, the growth is 101% in [1]; 99.2% in test [2]; 115% in [3]; 93.1% in test [4]; 72.2% in test [5]; 112% in [6]. Moreover, the growth in [7] is 87.5%; in test [8] it was 92.8%; in [9] it was 92.2%; in test [10] it was 86.1%; in [11], 72.8%; in [12], 101%. Besides, the growth in test [13] is 90.2%; in test [14], 92%; in [15], 38.3%; in test [16], 92.4%; in test [17] it was 86.6%; in test [18], 82.8%.

Regarding `CC(=O)O[C@@H]1CCN2C(=O)N(C)c3ccccc3[C@@H]2C1`, the growth in test [1] is 93.3%; in test [2], 104%; in [3] it was 109%; in [4], 96.5%; in test [5] it was 107%; in [6], 101%. For the same compound, the growth in test [7] was 105%; in test [8] it was 122%; in test [9] it was 116%; in test [10], 104%; in test [11], 92.8%; in test [12], 108%. The growth is 107% in [13]; 113% in [14]; 94.6% in test [15]; 102% in test [16]; 104% in test [17]; 116% in [18].
